ERK EGF block: qHTS Assay for Inhibitors of the ERK Signaling Pathway using a Homogeneous Screening Assay; Stimulation with EGF. Potency, µM (highest dose often 11.5 µM), for inactives: top-dose activity change, negative = inhibition, hits mostly inhibitors. HEK293-V1b, EGF-stimulated phospho-ERK AlphaScreen. hit rate 0.41% among 130,000; active means well fitted inhibition curve with a large enough effect;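 further: plate controls were stimulated vehicle wells for no effect and unstimulated vehicle basal for full effect; nearly all actives have a fitted effect of over 55% in size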
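Cell line HEK293 (stable V1b), low serum overnight. Pretreatment: compound 30 min, 37C. EGF 25 nM, 5 min. Detection: SureFire AlphaScreen, 5 h RT. AC50 via standard Hill equation.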
Starred values were filed as active, the others as inactive; ! = not active in a repeat; [ ] = dose if it differs, or a comment. The entries come from a sample that favours hits as a whole. Potency means the concentration at half of the fitted maximal effect.

SMILES	ERK EGF block
COc1ccc(/C=C(\C#N)c2cc(OC)c(OC)cc2[N+](=O)[O-])cc1	-4%[57.5 µM]
COc1cc(C=O)c([N+](=O)[O-])cc1OC	6%
COc1ccc(CCN2C(=O)CC(NNC(=O)c3ccccc3Br)C2=O)cc1 (stereo not given)	5%
COC1=C(C(=O)c2ccccc2)C(=O)C2(CC=C(C)C)C[C@H](C(=O)OCC(F)(F)F)C(C)(C)[C@@]1(CC=C(C)C)C2=O (tested in a mixture with another compound)	-1%
COC(=O)N[C@@H](/C=C/c1ccccc1)C[N+](=O)[O-]	-4%
CCc1c2c(nc3cccc(SC)c13)COC2	3%
CN(C(=O)COC(=O)CNC(=O)c1ccccc1Cl)c1ccccc1	-8%
O=C1C=C(O)c2cccc(O)c2C1=O	-16%[57.5 µM]
C[n+]1c(/C=C/c2ccc3c(c2)OCO3)ccc2ccccc21	-2%
CN(C)c1ccc(-c2cc(NCc3ccccc3)ncn2)cc1	34%
CCCCC/C=C\C[C@@H](O)/C=C/C=C/C=C/[C@@H](O)CCCC(=O)O	-15%
CCN(CC)S(=O)(=O)c1cccc(C(=O)c2c(C)cc3ccccn23)c1	3%
C=CCOC(=O)N[C@H](/C(C(=O)OC)=C(\C)NCc1ccccc1)c1ccc2c(c1)OCO2	-4%
O=C(CSc1nc2ccccc2c(=O)n1-c1ccccc1)N1CCc2ccccc2C1	28µM*
O=C(/C=C(\O)c1ccccc1)c1ccccc1O	-3%
O=c1cc(-c2ccccc2F)oc2ccccc12	12%
O=C(COc1ccc(Cl)cc1Cl)NC(=S)Nc1ccc(CN2CCOCC2)cc1	20µM*
CC(=O)Oc1cc(OC(C)=O)c2c(c1)OC(c1ccc(OC(C)=O)c(OC(C)=O)c1)C(OC(C)=O)C2 (stereo not given)	33%
Cc1cccc(N2CCN(C(=S)c3ccc([N+](=O)[O-])cc3)CC2)c1	18µM*
C=CC[C@@](C(C)=O)(C(=O)OC)C(NC(=O)OC)c1ccccc1 (stereo not given in full)	-2%
Cc1ccccc1CN1CCN(S(=O)(=O)c2cccs2)CC1	1%
CCCCC/C=C\C/C=C\C/C=C\C/C=C\CCCCCC(=O)NCC(=O)O	0%
CC(C)N1C(=O)S/C(=C/c2ccccc2OCc2ccc(C(=O)O)cc2)C1=O	-2%
O=C(c1ccncc1)N1CCC2(CCCN(Cc3nccs3)C2)CC1	2%
N#CCCCS(=O)(=O)c1nnnn1-c1ccc(Br)cc1	2%
SMILES	ERK EGF block
C=C1C(C2(C)C=CC(=O)C(C)(C)C2CC(=O)OC)CC[C@@]2(C)C(c3ccoc3)OC(=O)C3OC132 (stereo not given in full)	29%
O=C1/C(=C/c2ccncc2)N=C2CCCCCN12	-10%[57.5 µM]
Cc1ccnc(NC(=O)c2sc3cc(Cl)ccc3c2Cl)c1	4%
CCCn1c(C)nc2c(NCCCN(CCO)CCO)nc(C)nc21	8%
CN(C)C(=O)c1ccc(-c2ccc3ncnc(NCc4cccnc4)c3c2)cc1	29%
CCN(CC)CCCC(C)n1c(-c2ccccc2)nc2c(NC3CCCCC3)nc(C)nc21 (stereo not given)	5%
CCCCC[C@H](O)/C=C/[C@@H]1[C@H]2C/C(=C/CCCC(=O)O)C[C@H]2C[C@H]1O	-1%
O=C(NCCCc1nc2ccccc2[nH]1)c1ccc(F)cc1	1%
O=C1/C(=N\S(=O)(=O)c2cccs2)C([n+]2ccccc2)=C([O-])c2ccccc21	8%[57.5 µM]
COc1ccc(-c2nc(-c3ccccc3)c(NC(C)C)o2)cc1	-6%
Cc1ccccc1-c1cc(Nc2ccc(F)cc2)ncn1	24%
Cc1cccc(CNc2ccnc(-c3cccc(NS(C)(=O)=O)c3)n2)c1	34%
COc1ccc(OC)c(-c2c3cc(O)c(=O)cc-3oc3cc(O)c(O)cc23)c1	25µM*
CN(C=[N+](C)C)c1cccc2c1C(=O)c1ccccc1C2=O	18µM*
O=C(CN1C(=O)/C(=C/c2ccccc2)SC1=S)NNC(=O)c1ccccc1O	14µM*
COCCCNC(=O)c1ccc2c3c(onc13)-c1ccccc1C2=O	32µM*
CCCCCCCCCCCCCCCC(=O)NCCCC(=O)O	-5%
COc1cccc(Cn2c(=O)c(C)nc3cnc(OCc4ccccc4)nc32)c1	0%
Cc1cnc(CNc2nc(-c3ccc(N(C)C)cc3)nc3ccccc23)cn1	20%
C=C(C)C(=O)/C=C/c1ccc(Br)cc1	-20%
COc1ccccc1NS(=O)(=O)c1cccc(NC(=O)Nc2ccc(Cl)cc2)c1	28µM*
C[C@@]12C=CC(=O)C=C1CC[C@H]1[C@H]3CC[C@](O)(C(=O)CO)[C@]3(C)CC(=O)[C@@H]12	-1%[25.7 µM]
COc1ccc(NC(=S)c2ccc(N(C)C)cc2)cc1	-4%
CN(C)c1ccc(/C=C2\CCC/C(=C\c3ccccc3)C2=O)cc1	-4%
